Experiment [1] is described as follows: UWB1.289 Cancer Cell Toxicity qHTS against the NCATS CANVASS Library (AID 1347347). Note: nearly all actives have a fitted effect of over 60% in size. A digest of the protocol:
(§1)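 Step one: seed 1000 cells per well. Step two: incubate 4 h. Step three: add test compounds in 11 concentrations. Step four: culture 72 h, then add CellTiter-Glo and record luminescence after 15min.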

The nature of experiment [2]: SW1088 Cancer Cell Toxicity qHTS against the NCATS CANVASS Library (AID 1347350). Note: nearly all actives have a fitted effect of over 75% in size. A digest of the protocol:
as §1
A general note: In qHTS, concentration-response curves come from the screen itself.

Experiment [3] in a line: A2780 Cisplatin Sensitive Ovarian Cancer Cell Toxicity qHTS against the NCATS CANVASS Library (AID 1347353). Note: nearly all actives have a fitted effect of over 60% in size. A digest of the protocol:
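Luminescent ATP content (ATPLite, 10 min at room temperature) served as the read-out after cells had been exposed to compounds for 72 hours at 37 °C. Dosing followed an 11-point concentration series.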

Experiment [4] can be described thus: UWB1.289-WTBRCA1 Cancer Cell Toxicity qHTS against the NCATS CANVASS Library (AID 1347354). A digest of the protocol:
(§2)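 Luminescent ATP read-out (CellTiter-Glo, 15min at room temperature) measures survival after cells face an 11-point compound series for 72 hours at 37 degrees C/5% CO2.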

Experiment [5] is described as follows: HEK-293 Cancer Cell Toxicity qHTS against the NCATS CANVASS Library (AID 1347355). Note: series mostly up to about 46 µM; nearly all actives have a fitted effect of over 65% in size. A digest of the protocol:
as §2

The test system of experiment [6] is NAD(P)H diaphorase (Clostridium kluyveri). In words: Diaphorse counterscreen qHTS: Assay Interference Panel against the NCATS CANVASS Library (AID 1347362). Note: potency is the fitted concentration of half-maximal effect. In outline: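 Clostridium kluyveri diaphorase in PBS + 0.01% Tween-20 preincubated 15 min with compounds. Resazurin and NADH then added for 5 min at room temperature in the dark; resorufin fluorescence read (ex 525, em 598).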
For orientation: Counterscreens check selectivity or assay interference.

Experiment [7] in a line: KB-8-5-11 Cancer Cell Toxicity qHTS against the NCATS CANVASS Library (AID 1347364). Note: nearly all actives have a fitted effect of over 75% in size. A digest of the protocol:
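Plate 500 KB-8-5-11 cells per well in DMEM + 10% FBS, add compounds by pin transfer, incubate 72 hr at 37C. Add CellTiter-Glo, wait 10 minutes at room temperature, read luminescence.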

A short description of experiment [8]: SDT Cancer Cell Toxicity qHTS against the NCATS CANVASS Library (AID 1347365). Note: nearly all actives have a fitted effect of over 60% in size. Note: potency is the fitted concentration of half-maximal effect. In outline:
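qHTS, SDT dog glioma line, 500 cells/well; cpds 11 pts; 72 hr, 37C, 5% CO2; CellTiterGlo ATP luminescence.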

The nature of experiment [9]: KB-3-1 Cancer Cell Toxicity qHTS against the NCATS CANVASS Library (AID 1347366). Note: nearly all actives have a fitted effect of over 75% in size. A digest of the protocol:
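KB-3-1 cells (500 cells/well) in DMEM + 10% FBS were treated with compounds for 72 hr at 37C, 5% CO2. Viability was read as CellTiter-Glo luminescence after 10 minutes at room temperature.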

Experiment [10] is described as follows: qHTS for Hypoxia signaling pathway (HIF-1) antagonists against the NCATS CANVASS Library (AID 1347374).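 Note: HRE-bla ME-180 cells stimulated with cobalt chloride to stabilize HIF-1alpha; series mostly up to about 38 µM; nearly all actives have a fitted effect of over 60% in size.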 In outline:
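HRE-bla ME-180 cells in medium with 0.5% dialyzed FBS received compounds (11-point series) plus CoCl2 (60 uM addition stock) for 17 hrs at 37C. Beta-lactamase activity read with CCF4 (405 nm ex, 460/530 nm em); CellTiter-Glo viability measured in same wells.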

Experiment [11] is described as follows: qHTS for Hypoxia signaling pathway (HIF-1) agonists against the NCATS CANVASS Library (AID 1347375). In outline:
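ME-180 HRE-bla reporter cells; 2,000/well, 0.5% dialyzed FBS; cpd added after 5 h, 17 h 37C/5% CO2; CCF4-AM 2 h RT; FRET 460/530 nm; CellTiter-Glo viability same wells, 30 min.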

Experiment [12] is described as follows: DH5-alpha competent E. coli microbial cell viability qHTS against the NCATS CANVASS Library (AID 1347377). As to conditions: outcome: dose series up to 46.1 µM unless noted. A digest of the protocol:
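qHTS, 11-pt; E. coli DH5-alpha, 0.2 OD; o/n 37C/5% CO2; BacTiter-Glo, 20 min RT; luminescence.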

Experiment [13] can be described thus: qHTS for H2AX Agonists against the NCATS CANVASS Library (AID 1347378). In outline:
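CHO-K1 cells were plated overnight at 37C, then exposed to compounds (concentration series, 0.76% DMSO final) for 3 hr at 37C. Lysates received Eu-cryptate anti-pH2AX (S139) and d2 anti-H2AX antibodies; after 24 hr at room temperature, TR-FRET 665/620 nm ratio was read.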

Experiment [14] can be described thus: qHTS for Activators of p53 Stress Response Pathway screened against the NCATS CANVASS Library (AID 1347388). A digest of the protocol:
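p53RE-bla HCT-116 cells (4000/well) were pre-incubated for 5 h, then treated with compound (11 points) for 16 h at 37C. After 2 h with CCF4, the 460/530 nm ratio gave reporter activation; CellTiter-Glo measured viability.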

Experiment [15] is described as follows: Secretion counterscreen for inhibitors of the SERCaMP assay screened against the NCATS CANVASS Library (AID 1347390).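 Note: light from luciferase secreted into medium read as a measure of general secretion; series mostly up to about 77 µM.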 A digest of the protocol: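 SH-SY5Y cells expressing constitutively secreted GLuc, 1000 cells/well, attached 4 h at 37C, then exposed to compounds (0.001 - 77 uM, 11-pnt series) for 20 h. Coelenterazine added; luminescence read to flag secretory-pathway interferers.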

Experiment [16] in a line: qHTS for activators of dead-cell proteases activity screened against the NCATS CANVASS Library (AID 1347392).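 Note: luminescence from protease leaking out of membrane-damaged cells cleaving impermeant substrate; rising signal means more cytotoxicity.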 In outline:
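HepG2 cells, 2000/well, attached 18 h at 37C, then exposed to compounds (11-point qHTS) for 5 h. Dead-cell protease release read as luminescence from cell-impermeant AAF-aminoluciferin substrate after 15 min at room temperature.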

Experiment [17] is described as follows: qHTS for inhibitors of ER calcium dysfunction: SERCaMP assay screened against the NCATS CANVASS Library (AID 1347393).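 Note: series mostly up to about 77 µM; lower secreted reporter signal means inhibitor of ER calcium depletion; nearly all actives have a fitted effect of over 40% in size.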 In outline: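 SH-SY5Y GLuc-SERCaMP, 1000 cells/well, 4 h attach; cpd 16 h, 37C/5% CO2; thapsigargin (added as 6x 600 nM) 4 h; coelenterazine; luminescence. Reduced reporter release = ER Ca stabilization.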
A short description of experiment [18]: qHTS for inhibitors of Wild type Zika virus screened against the NCATS CANVASS Library (AID 1347396).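 Note: ATP luminescence of surviving cells so rescue from viral cell killing; series mostly up to about 46 µM.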 In outline:
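Vero 766 cells, 1000/well, o/n attach; cpds pin-transferred (11-pt qHTS); WT Zika added; 72 h, 37C, 5% CO2; CellTiter Glo lumi. Uninfected + vehicle = 100% inhibition.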

Experiment [19] is described as follows: Viability qHTS for inhibitors of the SERCaMP assay screened against the NCATS CANVASS Library (AID 1347400). Note: series mostly up to about 92 µM; nearly all actives have a fitted effect of over 70% in size. In outline: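 SH-SY5Y SERCaMP MJH297 cells, 1000/well; 4 h settle, 37C/5% CO2; pin-transferred cpds; 48 h; CellTiter-Glo lum. Pos ctrl bortezomib 0.0001 - 4.6 uM.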
Experiment [20] is described as follows: Redox Reaction Profiling qHTS: Assay Interference Panel against the NCATS CANVASS Library (AID 1347401). Note: potency is the fitted concentration of half-maximal effect. In outline: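 Compounds in 11-point series incubated with 5 uM resazurin and 200 uM DTT in 50 mM HEPES pH 7.3, 50 mM NaCl. Resorufin fluorescence (Ex 525/Em 598) read before and after 15 min in the dark.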

The results in this text go back to PubChem BioAssay (NCATS).

The structures appear in SMILES notation. Records with an inconclusive call do not appear. A number with no mark means an inactive call. Activity calls are given as the source filed them. Calls come from the whole dose curve; as a rule, active = well fitted curve in the direction sought with a large enough effect; inconclusive = small, poorly fitted or top-dose-only effect, or another doubt; inactive = no such curve, though single readings can be large; an effect the other way counts as inactive or inconclusive.

With `C[C@@H]1O[C@H](c2c(O)cc(O)c3c(=O)cc(-c4ccc(O)cc4)oc23)[C@H](O)[C@H](O)[C@H]1O`, the Potency result in experiment [1], in experiment [2], in experiment [3], in [4], in [5] and in [6] was “inactive” in each case. Further, the Potency result in experiment [7], in [8], in experiment [9], in experiment [10], in [11] and in [13] was “inactive” each time. In addition, the Potency result in experiment [14], in experiment [15], in experiment [16], in experiment [17], in [18] and in experiment [19] was “inactive” each time. In addition, the Potency result in experiment [20] is “inactive”. In [12], the compound was classed as inactive.

Consider `O=Cc1ccc2n1C[C@@]1(OC2)O[C@H](CO)[C@@H](O)[C@@H]1O`, for which the Potency result in experiment [1], in experiment [2], in experiment [3], in experiment [4], in experiment [5] and in experiment [6] was “inactive” each time. Moreover, the Potency result in experiment [7], in experiment [8], in experiment [9], in experiment [10], in [11] and in experiment [13] was “inactive” in each case. The Potency entry in [14], in experiment [15], in [16], in experiment [17], in experiment [18] and in experiment [19] was “inactive” each time. For the same compound, in experiment [20], the Potency result was “inactive”. The result in [12] was inactive.

In the case of `COc1ccc(CCCc2cc(O)c(OC)c(O)c2)c(O)c1O`, the Potency result in experiment [1], in experiment [2], in experiment [3], in experiment [4], in experiment [7] and in experiment [10] was “inactive” each time. Besides, the Potency result in experiment [11], in [13], in experiment [14], in experiment [15], in experiment [16] and in experiment [18] was “inactive” in each case. In addition, the Potency result in [19] was “inactive”. In addition, the values for the Potency in experiment [6], in experiment [8] and in [20] were 21.6 µM (active), 0.166 µM (active) and 21.5 µM (active), respectively. The compound was classed as inactive in experiment [12].

Take `CC(O)/C=C/C1(O)C(C)(C)CC(O)CC1(C)O` (stereo unspecified): the Potency result in [1], in experiment [2], in [3], in experiment [4], in experiment [5] and in experiment [6] was “inactive” in each case. For the same compound, the Potency entry in experiment [7], in experiment [8], in experiment [9], in [10], in experiment [11] and in experiment [13] was “inactive” throughout. The Potency result in [14], in experiment [15], in [16], in [17], in [18] and in experiment [19] was “inactive” in each case. In addition, the Potency result in experiment [20] was “inactive”. Also, in experiment [12], the outcome was inactive.

Consider `C/C=C/C=C/C1(O)C2C=C3C(=O)CC45C(=O)C(O)=C(C)C(=O)C4C1C1(C(=O)C(O)=C(C)C(=O)C351)C2C` (stereo unspecified), for which the Potency result in experiment [1], in experiment [2], in experiment [3], in experiment [4], in experiment [5] and in [6] was “inactive” throughout. Besides, the Potency result in experiment [7], in [8], in experiment [9], in [10], in [11] and in experiment [13] was “inactive” each time. For the same compound, the Potency result in experiment [14], in [15], in [16], in experiment [17], in experiment [18] and in [19] was “inactive” in each case. The outcome in [12] was inactive.
